# From PubChem BioAssay
# Test: probe aShh binding to arrayed compounds – biochemical, biotinylated probe, 635/667 nm fluorescence, primary screen (AID 1114);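 note: probe is biotin-labelled aShh protein from a stem cell growth factor screen; measures binding of labelled protein to compounds printed on the slide; score merges feature fluorescence at 667 nm with signal-to-noise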
# Details: small-molecule microarray, higher = more signal
row,SMILES,composite z-score
1,O=c1cccc(-c2cccc(Cl)c2)o1,-0.338
2,COCCOC(=O)N1C(=O)[C@@]2(c3cc(C#CC4=CCCCC4)ccc31)[C@H](C(=O)N1CCN(c3ncccn3)CC1)[C@H]1C(=O)O[C@H](c3ccccc3)[C@H](c3ccccc3)N1[C@@H]2c1ccc(O)cc1,0.258
3,COCC(=C=CC[C@H](O)c1ccc(OCCO)cc1)C[C@H](O)COCc1ccccc1,-0.279
4,C=C[C@@H](COC(C)=O)NS(=O)(=O)c1ccc(Br)cc1,-0.0643
5,O=C1C2C=CC(C(O)c3cc(C(F)(F)F)cc(C(F)(F)F)c3)N(Nc3ccc([N+](=O)[O-])cc3)C2C(=O)N1c1ccccc1 (stereo not given),-0.224
6,CC(=O)NCCCC[C@@H]1NC(=O)[C@@H]2C[C@H](C(=O)O)[C@H](c3ccc(O)cc3)N2C1=O,-0.221
7,COCCOC(=O)N1C(=O)[C@@]2(c3cc(C#CC4=CCCCC4)ccc31)[C@H](c1ccc(O)cc1)N1[C@H](c3ccccc3)[C@H](c3ccccc3)OC(=O)[C@H]1[C@@H]2C(=O)Nc1nc2ccccc2s1,-0.066
8,CC(C)CNC(=O)[C@@H]1c2ccccc2C(=O)N(Cc2cc(F)cc(C(F)(F)F)c2)[C@H]1c1ccc(CO)cc1,0.0639
9,C=C(C(=O)CC[C@H](OC(C)=O)c1cccc(OCCO)c1)C(C)C,-0.117
10,O=C1O[C@@H](c2ccccc2)[C@@H](c2ccccc2)N2[C@@H](c3ccc(O)cc3)[C@]3(C(=O)Nc4ccc(C#CCCO)cc43)[C@@H](C(=O)NC[C@H](O)c3ccccc3)[C@H]12,0.057
11,CCCN1C(=O)[C@]2(Cc3ccccc3)N=C(c3ccc(OCCCO)cc3)O[C@@H]2c2ccccc21,-0.231
12,C[C@H]1C2=C3C(CC[C@H]4C(OCc5ccc(F)cc5C(F)(F)F)OC[C@](C)([C@@H]34)N(C(=O)OC(C)(C)C)C2)C2COC(=O)OCC21 (stereo not given in full),0.26
13,O=C1c2ccccc2[C@](Cc2ccccc2I)(C(=O)NCCN2CCOCC2)[C@H](c2ccc(CO)cc2)N1Cc1ccccc1,0.385
14,COC(=O)[C@@]1(Cc2ccc(OC)cc2)[C@H]2c3cc(C(=O)N(C)C)n(Cc4nc5ccccc5[nH]4)c3C[C@H]2CN1C(=O)c1ccccc1,0.361
15,C[C@]1(C(=O)NC2CC2)c2ccccc2C(=O)N(Cc2ccc(OC(F)(F)F)cc2)[C@H]1c1ccc(CO)cc1,-0.0243
16,CN(C)CCCNC(=O)[C@@H]1c2ccccc2C(=O)N(CC23CC4CC(CC(C4)C2)C3)[C@H]1c1ccc(CO)cc1,-0.542
17,CC1CC/C=C\[C@H]2OC34C=CCN(C(C)C)C(=O)[C@H]3N(CCCCCO)C(=O)[C@@H]4C2C(=O)O1 (stereo not given in full),-0.206
18,C=CCOC(=O)[C@H]1[C@@H]2C(=O)O[C@@H](c3ccccc3)[C@@H](c3ccccc3)N2[C@@H](c2ccc(OCCOC(=O)[C@H]3C[C@H]4C(=O)N[C@@H](Cc5ccccc5)C(=O)N4[C@H]3c3cccc(OCCO)c3)cc2)[C@]12C(=O)Nc1ccc(I)cc12,-0.144
19,CC(C)CN1C(=O)[C@@]2(c3ccc([N+](=O)[O-])cc3)CC(=O)N(CC34CC5CC(CC(C5)C3)C4)[C@@H]2c2ccc(CO)cc21,0.151
20,C=C(CCCC)/C(=C/C[C@@H](OC(C)=O)c1ccc(CO)o1)c1cc(C(=O)OC)ccc1OC,-0.232
21,COC(=O)C1(Cc2ccccc2)C=C2C(=C(C(C)C)C(=O)C2C)CN1 (stereo not given),0.109
22,COc1ccc([Si](C)(C)[C@@H]2[C@@H](CCO)O[C@]3(C(=O)N(Cc4cccc(N5C(=O)c6cccc7cccc5c67)c4)c4ccccc43)[C@H]2C)cc1,0.0815
23,C=CCC(OC(C)=O)[C@@H]1[C@@H](N(Cc2cc3ccccc3o2)C(=O)Cc2ccc(F)cc2)c2cc(OCCCO)ccc2N1C(=O)c1ccc2ccccc2n1 (stereo not given in full),-0.426
24,C=CCOC(=O)[C@@H]1[C@H]2C(=O)O[C@H](c3ccccc3)[C@H](c3ccccc3)N2[C@H](c2ccc(OCCOC(=O)[C@H]3C[C@H]4C(=O)N[C@@H](CCCC[N+](C)(C)C)C(=O)N4[C@H]3c3ccc(O)cc3)cc2)[C@@]12C(=O)Nc1ccc(I)cc12,0.147
25,[N-]=[N+]=Nc1ccccc1[C@@H]1OC(c2ccc(OCCCO)cc2)=N[C@]1(CCS(=O)(=O)c1ccccc1)C(=O)NCCN1CCOCC1,0.337
